Source: PubChem BioAssay (National Center for Advancing Translational Sciences (NCATS))
Shown are actives, neighbours in structure and some others; about 2.6% of the full set was active somewhere.
Cruzain inh Det = inhibitors of Trypanosoma cruzi cruzain with detergent. hit rate 0.43% among 200,000. P25779. Potency, µM, without a hit: max response, negative = inhibition, hits mostly inhibitors. purified cruzain, Z-FR-AMC fluorescence, 0.01% Triton;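 note: plate controls were neutral wells for no effect and buffer without enzyme for full effect; nearly all actives have a fitted effect of over 40% in size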
Target sequence (P25779 123-467 limits assumed): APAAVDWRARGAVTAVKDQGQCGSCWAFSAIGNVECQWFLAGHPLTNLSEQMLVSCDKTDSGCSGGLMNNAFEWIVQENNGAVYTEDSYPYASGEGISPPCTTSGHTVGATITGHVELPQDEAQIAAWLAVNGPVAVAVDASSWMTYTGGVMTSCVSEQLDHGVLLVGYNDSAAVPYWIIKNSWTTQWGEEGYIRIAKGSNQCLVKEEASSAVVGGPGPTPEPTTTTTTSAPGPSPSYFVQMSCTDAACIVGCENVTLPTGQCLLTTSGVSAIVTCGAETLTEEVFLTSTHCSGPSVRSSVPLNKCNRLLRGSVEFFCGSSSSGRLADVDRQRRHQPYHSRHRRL
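Cruzain (1.5 nM) preincubated 15 min at RT with compound in 100 mM sodium acetate pH 5.5, 5 mM DTT, 0.01% Triton X-100. Reaction started with 2 uM Z-FR-AMC; AMC fluorescence (ex 360/em 450 nm) change over 60 s gave rate.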
Cruzain inh noDet = inhibitors of Trypanosoma cruzi cruzain without detergent. P25779. purified cruzain, Z-FR-AMC fluorescence, no detergent. Potency, µM, for inactives: max response, negative = inhibition, most hits filed as inhibitors. hit rate 2.3% among 200,000;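 note: plate controls were enzyme without inhibitor for no effect and buffer without enzyme for full effect; nearly all actives have a fitted effect of over 40% in size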
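Detergent-free condition (0.00005% Triton X-100) in acetate buffer pH 5.5 with DTT. 1.5 nM enzyme and compound were pre-mixed 15 min, then 2 uM Z-FR-AMC substrate added; reaction progress from fluorescence change between first and third reads (60 s).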
Numbers without * were called inactive; ? = inconclusive; ! = a repeat was not active. Calls come from the whole dose curve; as a rule, active = well fitted curve in the direction sought with a large enough effect; inconclusive = small, poorly fitted or top-dose-only effect, or another doubt; inactive = no such curve, though single readings can be large; an effect the other way counts as inactive or inconclusive. Potency is the fitted concentration of half-maximal effect.

SMILES	Cruzain inh Det	Cruzain inh noDet
CCOCCCNCC(=O)N1CCN(S(=O)(=O)c2ccc(C)cc2)CC1	1%	-8%
COC(=O)N[C@@H](/C=C/c1ccccc1)C[N+](=O)[O-]	4%	-5%
COc1cc(NS(=O)(=O)c2ccc(C)cc2C)cc(OC)c1OC	2%	1%
O=C(Cn1cc(S(=O)(=O)N2CCN(c3ccccc3F)CC2)c2ccccc2c1=O)Nc1cccc(C(F)(F)F)c1	-2%	7.9µM*
Cc1cccc(OCCCCn2c(C3CC(=O)N(c4ccccc4Cl)C3)nc3ccccc32)c1 (stereo unspecified)	-11%	18%
COc1ccc(-n2c(C)cc(-c3csc(NC(=O)c4ccc(S(=O)(=O)N(C)C)cc4)n3)c2C)cc1	-1%	10µM*
Cc1ccc(CN2CCSc3ccc(C(=O)Nc4ccc(F)cc4F)cc32)cc1	-11%	?
Cc1ccccc1C(=O)Nc1ccc(S(=O)(=O)N2CCC(c3nc4ccccc4s3)CC2)cc1	-2%	-6%
Cc1ccc(OCc2ccc(C(=O)Nc3nccs3)o2)cc1C	-1%	1%
O=C1CC(N(CCc2ccccc2)C(=S)Nc2cc(Cl)ccc2Cl)C(=O)N1c1c(Cl)cccc1Cl (stereo unspecified)	1%	13µM*
COc1ccc(-c2cc(C(C)=O)c(C)n2CCC(=O)Nc2ccc(C)cc2Cl)cc1	-1%	1%
O=C(CNC(=O)c1ccccc1)NCC(=O)OCC(=O)c1ccc([N+](=O)[O-])cc1	-4%	-6%
Cc1ccc(C)c(SCC(=O)OCC(=O)Nc2ncc(C(F)(F)F)cc2Cl)c1	?	15%
O=C(N/N=C/c1cccnc1)c1cc2c(ccc3ccccc32)o1	-22%	4%
Cc1ccc(Cl)cc1-n1c(=O)c2sc3ccccc3c2n(Cc2ccccc2)c1=O	-1%	1%
CC(/C=C1\SC(=S)N(CCCC(=O)Nc2ccc(C(=O)O)c(O)c2)C1=O)=C\c1ccccc1	28µM*	?
COCC(=O)C(C(=O)OC)[C@H](CCc1ccccc1)NC(=O)OC (stereo partly specified)	3%	-8%
O=C(c1ccc2c(c1)N(Cc1cccc(Cl)c1)C(=O)c1ccccc1S2(=O)=O)N1CCN(c2cccc(C(F)(F)F)c2)CC1	-2%	5µM*
CCCC(C)C(=O)Nc1nc(C)c(-c2csc(Nc3cc(OC)ccc3OC)n2)s1 (stereo unspecified)	-2%	?
CN1CCN(c2ncc3nc(-c4ccc(Cl)cc4)c(=O)n(Cc4cccs4)c3n2)CC1	-4%	14%
Clc1ccc(/C=N/Nc2nnc(Cl)c3ccccc23)cc1	-1%	25µM*
Cc1ccc(NC(=O)CCC(=O)N/N=C/C=C/c2ccccc2)cc1	1%	?
CCn1cc(C(=O)NCc2ccccc2Cl)c(=O)c2cc(S(=O)(=O)N3CCc4ccccc4C3)ccc21	-3%	13µM*
COc1ccc(CC(=O)Nc2cc(-c3cn4cccnc4n3)ccc2OC)cc1	-6%	2%
CCOC(=O)c1sc(NC(=O)c2cc(-c3ccc(C)cc3)nc3ccccc23)c(C#N)c1C	-1%	10µM*
SMILES	Cruzain inh Det	Cruzain inh noDet
Cc1ccc(CN2CCSc3ccc(C(=O)Nc4ccc(C)cc4)cc32)cc1	0%	10µM*
COc1cc([C@@H]2Nc3c(F)cccc3[C@@H]3C=CC[C@@H]32)cc(Br)c1OC	-4%	1%
CC(=O)Nc1ccc(N2N=C(C)C(N=Nc3ccccc3)C2=O)cc1 (stereo unspecified)	-5%	?
CCOc1cc(/C=N\Nc2ccc([N+](=O)[O-])cc2)ccc1OCC(=O)Nc1ccc(C)c(C)c1	5%	?
C=CCSc1nnc2c(n1)OC=Nc1ccc(Br)cc1-2	-5%	25µM*
COc1ccc(CNC(=O)c2nc(SCc3ccccc3F)ncc2Cl)cc1	-6%	-19%
COC(=O)c1ccc2c(=O)n(Cc3ccco3)c(SCC(=O)Nc3ccc(C)c(Cl)c3)nc2c1	7%	6.3µM*
C=CCn1c(SCC(=O)Nc2c(C)n(C)n(-c3ccccc3)c2=O)nc2sc(C)c(-c3ccccc3)c2c1=O	-4%	?
CCOC(=O)CC(=O)CSc1nc2c(c(-c3cccs3)c1C#N)CCC2	-8%	-6%
Cc1ccc(NC(=O)COC(=O)c2ccccc2Nc2ccccc2)cc1	-9%	?
Cc1ccc(C(=O)CSc2nnc(CNc3nc(-c4ccccc4)cs3)n2C)cc1	-3%	?
O=C1OCCN1C(=O)[C@H]1[C@H](c2ccc([N+](=O)[O-])cc2)C(c2cccc(Cl)c2)=NN1c1ccc(Br)cc1	1%	3.5µM*
O=C(NCCCc1ccccc1)c1ccccc1	5%	1%
CSCCC=O	0%	-8%
O=C(NC(=S)Nc1cc(C(F)(F)F)ccc1N1CCOCC1)c1sc2ccccc2c1Cl	4%	20µM*
COc1ccc(/C=N/NC(N)=S)cc1OC(=O)c1cccc2ccccc12	1%	25µM*
Clc1ccc(Cn2ncc3c(N4CCOCC4)ncnc32)cc1	-4%	17%
COc1cc(OC)cc(C(=O)Nc2ccc(-c3nc4ccccc4o3)cc2)c1	-5%	?
O=S(=O)(CCc1ccccc1)c1nnnn1-c1ccccc1	5%	-1%
Cc1sc2ncnc(SCC(=O)N3c4ccccc4Sc4ccc(Cl)cc43)c2c1C	-4%	7.9µM*
CC1=Nc2cc(C(=O)NC3CCCC3)ccc2Sc2ccc(Br)cc21	-3%	?
Cc1cc2cc(CNC(=O)c3cc4ccccc4o3)ccc2n1C	-4%	25µM*
COc1cc(OC)c(NC(=O)c2ccc3c(c2)N(Cc2ccc(C)cc2)CCS3)cc1Cl	-4%	7.9µM*
COc1ccc(CC(=O)Nc2cc3oc4ccccc4c3cc2OC)cc1	-5%	12%
COc1cc(CNCCCSc2nnnn2C)cc(Br)c1OC	0%	-10%
SMILES	Cruzain inh Det	Cruzain inh noDet
Cc1[nH]c2ccccc2c1/C=C/c1nc2ccccc2c(=O)n1-c1ccc([N+](=O)[O-])cc1	1%	25µM*
COc1cc2c(cc1O)CC1c3c(cc(O)c(OC)c3-2)CCN1C (stereo unspecified)	-4%	32µM*!
O=C(Nc1nccs1)C1CCCN(S(=O)(=O)c2cccc3cccnc23)C1 (stereo unspecified)	1%	3%
O=C1NC(=O)c2cc(Nc3ccc(F)cc3)c(Nc3ccc(F)cc3)cc21	-1%	-9%
COc1ccc(CCNC(=O)c2ccc3c(c2)CCN3S(=O)(=O)c2ccc(Cl)cc2)cc1	0%	-22%
COc1c(O)ccc2c1CN1CCc3cc4c(cc3[C@@H]1C2)OCO4	1%	0%
CCN(CC)S(=O)(=O)c1ccc(Cl)c(NC(=O)COC(=O)c2c(C)noc2C)c1	0%	3%
N#CC(C#N)=CC1=C2OC(c3ccccc3)=CC(c3ccccc3)=C2CCC1	2%	5µM*
O=C(Nc1nc2c(F)cc(F)cc2s1)c1ccc(S(=O)(=O)N2CCc3ccccc32)cc1	-1%	-17%
CCOc1ccccc1CNC(=O)C1CCCN(c2ncnc3onc(-c4ccc(F)cc4)c23)C1 (stereo unspecified)	-1%	-12%
CC1CCN(C2=NC(=O)/C(=C/c3cn(-c4ccccc4)nc3-c3cccc(S(=O)(=O)N(C)C)c3)S2)CC1	3%	1%
O=C(CCN1C(=O)/C(=C/C=C/c2ccccc2)SC1=S)Nc1cccnc1	-4%	?
O=C(CCC(=O)N1CC2CCCN2c2ccccc21)NCc1ccc(Cl)cc1 (stereo unspecified)	-11%	13%
Cc1ccc(S(=O)(=O)n2ccc(-c3ccc(OCc4c(F)cccc4Cl)cc3)n2)cc1	2%	32µM*
COc1ccc(CCNc2nc3cc(OC)c(OC)cc3c3nc(-c4ccccc4)nn23)cc1OC	0%	-1%
